# Reference: PubChem BioAssay AID1347416 (National Center for Advancing Translational Sciences (NCATS), 2020)
# In all, about 4,100 compounds went through this assay and about 1,600 (39%) were called active. Another 25% or so got no clear call; they are omitted. Calls follow the shape of the dose curve; as a rule, active = well fitted inhibition curve with a large enough effect; inconclusive = small, poorly fitted or top-dose-only effect; inactive = no such curve, though single readings can be large or run the other way. Some of the results follow.
# Assay: qHTS Validation assay for Inhibitors of Plasmodium falciparum Dd2 growth in vitro; also: nearly all actives have a fitted effect of over 70% in size
# Conditions: P. falciparum Dd2 in RBCs, SYBR Green growth, 72 h; series mostly up to 28.7 µM
# Procedure, shortened: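 P. falciparum Dd2-infected red blood cells (2.5% hematocrit, 0.3% parasitemia) grown 72 h at 37 °C under 5% O2 with compounds in a titration, 29 uM to 0.5 nM final. Growth read as SYBR Green-1 fluorescence after ~16 h lysis; artesunate 300 nM as positive control.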
# Potency is read from the fitted curve at half-maximal effect.
row,Structure (SMILES),Potency
1,CCN(CC)c1ccc2oc(=O)c(C)nc2c1,6.68 µM (active)
2,CCOc1ccc(NC(=O)CN2C(=O)NC(C)(c3ccc(OC(F)F)cc3)C2=O)cc1 (centres undefined),9.44 µM (active)
3,O=C(Nc1ccc(F)cc1)N1CCOc2ccc(CN3CCc4ccccc4C3)cc2C1,8.41 µM (active)
4,CC1CCN(C(=O)CSc2nnc3c(n2)[nH]c2ccc(F)cc23)CC1,inactive
5,O=C(c1ccc(F)c(F)c1)N1CCC2(CC1)N(c1ccccc1)C(=O)CS2(=O)=O,inactive
6,Cc1nn2c(c1-c1ccccc1-c1ccccc1)N(CC1CC1)CCC2,0.968 µM (active)
7,Cc1cc(C)c(CNC(=O)c2cc(-c3cccnc3)cc3c2OCCN3C(C)C)c(=O)[nH]1,19.3 µM (active)
8,O=C1NC2(CCN(Cc3ccc(OC(F)(F)F)cc3)C2)OCc2ccccc21 (centres undefined),inactive
9,Cc1nc(C)c(C(=O)N2CC(Oc3ccc(-c4noc(-c5ccccc5)n4)cc3)C2)s1,inactive
10,Cc1cc(NCc2ccco2)nc2cc(O)ccc12,6.68 µM (active)
11,O=C(O)Cc1sc(Nc2ccccc2Cl)nc1-c1ccccc1,inactive
12,CCN(CC)c1cc(C)c2cc(NC(=O)/C=C/c3cc(OC)c(OC)c(OC)c3)ccc2n1,4.73 µM (active)
13,CCCN1CCN(CCCNC(=O)c2ccc3c(c2)sc2nc(-c4ccc(OCC)cc4)cn23)CC1,4.22 µM (active)
14,Cc1ccc(-c2cc(C(F)(F)F)n3ncc(C(=O)N4CCCCC4c4cccnc4)c3n2)cc1 (centres undefined),1.88 µM (active)
15,CN(C)c1ccc(CN2CCC3(C2)C(=NC2CCCCC2)NC(=O)N3c2cccnc2)cc1 (centres undefined),inactive
16,COc1cccc2c(=O)n(CC(=O)NCCc3ccccc3)ccc12,inactive
17,CCCN1CCc2[nH]cnc2C12CCN(C(=O)c1ccc(CSC)o1)CC2,inactive
18,COc1ccccc1CNCC(O)(c1ccc(Cl)cc1)c1ccc(Cl)cc1,1.5 µM (active)
19,Cc1ccsc1C(=O)N1CC(Oc2ccc(-c3nc(-c4ccccc4)no3)cc2)C1,inactive
20,COc1ccccc1CNS(=O)(=O)c1ccc2c(c1)CC(=O)N2C,inactive
21,COc1ccc(C2c3[nH]c4ccccc4c3C[C@H]3C(=O)N(C4CCN(Cc5ccccc5)CC4)CC(=O)N23)cc1OC (some centres undefined),2.99 µM (active)
22,CC(C)CN1C(=O)CO[C@H](c2ccc(NC(=O)C3CCCC3)cc2)[C@H]1CO,inactive

row,Structure (SMILES),Potency
1,O=C(c1ccccc1-c1ccccc1)N1CCC(c2ncc[nH]2)CC1,inactive
2,O=C(c1ccc2c(Cl)c3c(nc2c1)CCCC3)N1CCN(c2cccc(C(F)(F)F)c2)CC1,inactive
3,O=C(COc1ccc(-c2nnc3n2CCCC3)cc1)Nc1cccc(Br)c1,inactive
4,O=C(N/N=C/c1ccccn1)c1cccs1,inactive
5,CCOc1ccc2c(c1)OC(c1ccc(C)cc1)(C(F)(F)F)NC2=O (centres undefined),2.66 µM (active)
6,O=C(Nc1ccncc1)Nc1ccc(Cl)cc1,10.6 µM (active)
7,CC(NC(=O)c1ccc(NC(=O)c2ccco2)cc1)c1ccccc1 (centres undefined),inactive
8,OC(CNCc1cccc(Cl)c1)c1ccccc1 (centres undefined),4.73 µM (active)
9,O=C1CCC2(CCN1)CCN(S(=O)(=O)c1cccnc1)CC2,inactive
10,COc1cccc(-c2cc3c(=O)n(CCNC(=O)COc4ccc(F)cc4)ccn3n2)c1,inactive
11,N=c1ccn(Cc2ccc(Cl)cc2)cc1,8.41 µM (active)
12,Cc1ccccc1NC(=O)Cn1c(=O)n(-c2ccccc2)c(=O)c2c1cc(C)n2C,inactive
13,CN(Cc1ccc(C2CC(=O)Nc3n[nH]c(C4CCC4)c32)o1)S(C)(=O)=O (centres undefined),inactive
14,CC(C)COc1ccc(C(=O)N/C(=C\c2cccc([N+](=O)[O-])c2)C(=O)OC(C)C)cc1,0.531 µM (active)
15,COc1cccc(CN2CCCC(N3CCN(c4cccc(C(F)(F)F)c4)CC3)C2)c1O (centres undefined),0.842 µM (active)
16,Cc1cc(Nc2sc(C(=O)c3ccc(F)cc3)c(N)c2C(=O)Nc2ccc(F)cc2)ccc1Cl,0.75 µM (active)
17,CN1CCNc2nc(COc3ccc(Oc4ccccc4)cc3)n(Cc3ccccc3)c2C1=O,inactive
18,COc1cc2nc(NCc3ccccc3)n3nc(-c4ccccc4)nc3c2cc1OC,0.422 µM (active)
19,Cc1ccc(Nc2cc(=O)oc3ccccc23)c(C)c1,inactive
20,COc1ccccc1N1CCN(CCCNC(=O)c2cnn(-c3cccc(Cl)c3)c2C2CCN(C(=O)OC(C)(C)C)CC2)CC1,2.11 µM (active)
21,COCCN1C(=O)c2ccccc2C(C(=O)Nc2nc3ccccc3[nH]2)C12CCCC2 (centres undefined),4.22 µM (active)
22,Cc1cccc(CC(=O)N2CCC3(CC2)CC(O)CCO3)c1 (centres undefined),inactive

row,Structure (SMILES),Potency
1,COc1cccc(-c2cc(C(=O)NCC34CCC=C3N(C)C(=O)CC4)[nH]n2)c1 (centres undefined),inactive
2,O=c1oc2c(CN3CCOCC3)c(O)ccc2cc1-c1ccccc1,9.44 µM (active)
3,Cn1c2ccc(F)cc2c2nnc(SCCN3CCCCC3)nc21,15 µM (active)
4,COc1ccc(-c2noc(-c3cccn3CC(=O)Nc3cccc(Cl)c3C)n2)cc1F,inactive
5,Cc1noc(C)c1-c1cc2c(cc(C)n2CCN(C)C)c(Nc2ccn(C)n2)n1,13.7 µM (active)
6,Cc1noc(C)c1-c1cc2c(cc(C)n2CCN(C)C)c(-c2cccc(O)c2)n1,17.2 µM (active)
7,COc1ccc(N2CCN(Cc3cc4c(cc3O)CCC4)CC2)cc1,16.8 µM (active)
8,O=C1NC2(CN(Cc3ccc(F)cc3)C2)Oc2ccccc21,inactive
9,O=C(NCCN1CCCCCC1)C1CCCN1S(=O)(=O)c1cccc2nsnc12 (centres undefined),inactive
10,CCC(C)NC(=O)N1CC(Oc2ccc(-c3noc(C4CCOCC4)n3)cc2)C1 (centres undefined),inactive
11,CNC(=O)N1CCC(C2CCN(C(=O)CCCC(=O)O)C2)CC1 (centres undefined),inactive
12,CCN(CC)CCCNC(=O)c1ccc2c(c1)N(Cc1c(F)cccc1Cl)C(=O)c1ccccc1S2,0.944 µM (active)
13,O=C(C[C@@H]1CCNC[C@@H]1Cc1cc(COc2ccccc2)on1)NCc1cccs1,inactive
14,CCC1CCCCN1CCCNC(=O)c1ccc2c(c1)sc1nc(-c3ccc(F)cc3)cn12 (centres undefined),1.5 µM (active)
15,COc1ccc2c(c1)c(=O)c(S(=O)(=O)c1ccc(F)cc1)cn2CC(=O)Nc1ccc(C)cc1C,inactive
16,O=C1C(Nc2ccccc2)=C/C(=N/S(=O)(=O)c2cccs2)c2ccccc21,0.335 µM (active)
17,CC(C)Oc1ccc2c(c1)OC(c1ccccc1)(C(F)(F)F)NC2=O (centres undefined),2.66 µM (active)
18,COc1cccc(NC(=S)N2CCN(S(=O)(=O)c3ccc(F)cc3)CC2)c1,2.66 µM (active)
19,CCOc1cc(CNCC(O)c2ccccc2)cc(Cl)c1OC (centres undefined),3.35 µM (active)
20,CCc1nc2c(c(-c3ccc(O)cc3)n1)CCN(Cc1ccccc1C(F)(F)F)CC2,2.99 µM (active)
